MITF primary: inhibitors of human MITF | O75030 | AlphaScreen MITF homodimerization, bead proximity signal | inhibition, % at 2.6 µM | 650,000 compounds, 0.91% hits | AID 1259374; in the data active = inhibition above about 50%;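 note: 0% = vehicle wells with protein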
GPR151 ag: human GPR151 activation; PathHunter beta-arrestin GPR151 cells, luminescence; 650,000 compounds, 1% hits; activation, % at 11.2 µM; AID 1508602; in the data active = activation above about 4.9%;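 note: 0% = median of compound wells and 100% = cells with positive control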
TEAD-YAP inh: TEAD-YAP interaction inhibition; HEK-TIYL cells, TEAD-Gal4/YAP UAS-luciferase luminescence; inhibition, % at 9.12 µM; 640,000 compounds, 1.4% hits; in the data active = inhibition above about 32%;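 note: 0% = median of test compound wells and 100% = reference inhibitor wells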
FBW7 activator: human FBW7 E3 ligase activation, primary screen; AlphaScreen FBW7–phospho-cyclin E peptide binding, activator screen; AID 1259310; 650,000 compounds, 0.13% hits; normalized activity (activation), % at 26.1 µM; in the data active = normalized activity above about 1.9%;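 note: purified mutant Fbw7 with reduced substrate affinity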
GPR151 conf act: human GPR151 activation, confirmation screen | shares compounds with GPR151 ag | GPR151 PathHunter beta-arrestin cells, luminescence, 90 min; % of EA-reagent control over plate median | activation, % at 11.2 µM | 6,700 tested, under 10 active | AID 1508609;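 active = mean percent activation across replicates above the confirmation screen cutoff of 4.91%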
GPR119 ag: GPR119 activation, counter-screen for GPR151 activators | 6,700 compounds, 0.3% hits | GPR119 PathHunter beta-arrestin cells, luminescence, 90 min; 0 = compound-well median, 100 = enzyme-acceptor control | activation, % at 11.2 µM | shares compounds with GPR151 ag;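 active = mean percent activation in the counterscreen above 29.09%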;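 note: counterscreen on off-target GPR119 to flag nonselective hits from the GPR151 activator screen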
Target sequence (Q8TDV5 whole entry, looked up): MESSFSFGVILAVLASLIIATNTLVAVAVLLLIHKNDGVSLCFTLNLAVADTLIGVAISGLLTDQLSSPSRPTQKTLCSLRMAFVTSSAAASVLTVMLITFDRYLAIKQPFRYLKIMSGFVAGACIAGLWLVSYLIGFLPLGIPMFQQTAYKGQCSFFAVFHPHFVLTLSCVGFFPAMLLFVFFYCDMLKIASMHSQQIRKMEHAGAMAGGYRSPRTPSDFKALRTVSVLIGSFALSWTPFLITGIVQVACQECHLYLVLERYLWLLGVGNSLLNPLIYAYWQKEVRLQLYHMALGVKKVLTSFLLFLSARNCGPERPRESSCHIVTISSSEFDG
An asterisk follows results filed as active; . = no result shown. Sampled rows, rich in hits. Any-hit rate of the full collection: about 3.4%.

SMILES	MITF primary	GPR151 ag	TEAD-YAP inh	FBW7 activator	GPR151 conf act	GPR119 ag
COc1ccc(-c2nnc3n2N=C(c2ccc(F)cc2)CS3)cc1	14.7	-1.0	14.1	0.6	.	.
CCOC(=O)N1CCN(C(=O)C23CC4CC(CC(C4)C2)C3)CC1	-4.2	0.8	3.2	-0.1	.	.
CSc1ccc(-c2ccc3c(c2)CC(CNC(=O)C2CCOC2)O3)cc1 (stereo unspecified)	2.6	7.9*	7.3	0.0	0.0	-1.2
CCCCCCCn1c(Cc2ccccc2)nc2ccccc21	-0.7	5.8*	-4.0	0.1	-0.4	-1.4
COc1cc(-c2cnc3c(NCc4ccncc4)nccn23)cc(OC)c1OC	-1.4	0.2	-7.8	-0.5	.	.
COC(=O)c1ccc2c(=O)n(Cc3ccc4c(c3)OCO4)c(SCC(=O)NCCc3ccc(OC)c(OC)c3)nc2c1	16.7	1.5	8.3	0.3	.	.
Cc1cc(C)c2c(c1)/C(=N/NC(=O)C(N)=O)CCC2	-11.6	-0.4	-4.3	0.0	.	.
Cc1cc(N2CCN(C(=O)c3ccc(Cl)cc3Cl)CC2)c(F)cc1[N+](=O)[O-]	2.1	6.8*	6.3	-0.1	0.6	6.4
CC(C)(C)OC(=O)NNC(=O)/C=C/c1cc(Br)ccc1F	2.1	5.2*	2.8	0.1	2.5	7.6
Cc1nc2sc(C(=O)c3ccc(Br)cc3)c(N)c2c(C)c1CC(=O)c1ccccc1	-1.5	7.0*	-0.8	-0.1	0.4	-11.1
C=CCOC(=O)c1cc(-c2ccc(/C=N/Nc3nn[nH]n3)o2)ccc1Cl	15.2	5.0*	-20.6	0.2	0.7	2.6
Cc1c(C(=O)Nc2ccc(NC(=O)c3ccco3)c(Cl)c2)cccc1[N+](=O)[O-]	13.6	7.3*	5.8	0.3	0.9	12.8
c1cncc(CNc2nc(N3CCC(N4CCOCC4)CC3)nc3c2ncn3-c2ccsc2)c1	8.9	-0.4	9.1	-0.4	.	.
CCOc1ccc(C(=O)N2CCC(c3ncncc3-c3ccncc3)CC2)o1	-3.3	18.2*	-9.0	-0.1	0.9	10.8
COc1cc(S(=O)(=O)N2CCN(c3ccc(C)c(C)c3)CC2)ccc1F	-0.8	5.9*	-2.9	0.0	2.3	3.5
CCN(CC)C(=O)C1CC(=O)c2sc(NC(=O)C3CCC3)nc2C1 (stereo unspecified)	8.0	-0.1	-0.2	0.1	.	.
O=C(c1cc(Br)ccc1Cl)N1CCN(c2ccc([N+](=O)[O-])cc2C(F)(F)F)CC1	11.2	0.3	2.9	0.0	.	.
COC(=O)CN1C(=O)S/C(=C/c2ccc(OCC(=O)O)c(Br)c2)C1=O	10.2	6.9*	0.8	0.2	-0.1	-12.3
CCc1cccc(NC(=O)Cn2cccc2)c1	5.0	7.6*	-6.9	-0.1	0.6	-7.3
COc1cc2c(cc1NC(=O)c1cccc([N+](=O)[O-])c1)oc1ccccc12	8.0	6.9*	-1.2	0.0	0.8	0.2
COc1cccc(CN2CCN(C(=O)CCC3(C)CCC(=O)N3)CC2=O)c1 (stereo unspecified)	-4.4	7.8*	-0.1	-0.1	0.1	19.1
CCOC(=O)c1c(C)c(C(=O)NCCCOC)c(C)n1C	4.3	0.7	0.6	-0.1	.	.
NC(=O)C1CCN(C(=O)Cc2ccc(Cl)cc2Cl)CC1	-1.4	0.7	-8.0	-0.1	.	.
NC(=O)C1CCN(C(=O)/C=C/c2ccc([N+](=O)[O-])cc2)CC1	20.0	4.2	-3.5	0.0	.	.
Cc1ccc2nc3c(nc2c1)-c1ccccc1C3=O	-4.3	-0.3	-17.4	-0.1	.	.
SMILES	MITF primary	GPR151 ag	TEAD-YAP inh	FBW7 activator	GPR151 conf act	GPR119 ag
Nc1cc(C(=O)OCC(=O)Nc2ccc(SC(F)F)cc2)ccc1Cl	-8.8	3.4	-2.6	0.1	.	.
CC(=O)Nc1cccc(NC(=O)CSc2nnnn2-c2ccc3c(c2)OCO3)c1	6.4	5.6*	-1.4	0.6	0.2	10.9
CCOC(=O)Cc1nnc2c3ccccc3n(C)c2n1	4.5	0.0	7.7	0.0	.	.
COC(C(=O)Nc1ccccc1C(=O)O)c1ccccc1 (stereo unspecified)	11.7	-0.3	4.1	0.0	.	.
COc1cccc(CNC(=O)C2CCCc3sc(NC(=O)c4ccccc4)nc32)c1 (stereo unspecified)	8.5	5.2*	-4.3	0.1	-0.2	4.7
O=C(O)CCc1nc(-c2ccc(Cl)cc2Cl)no1	1.2	1.0	-3.8	-0.1	.	.
Cc1ccc(-n2cnnn2)c(S(=O)(=O)N2CCOCC2)c1	1.2	5.4*	6.3	-0.1	0.1	5.6
COc1ccc(-c2nc3s/c(=C\c4ccccc4F)c(=O)n3n2)cc1	2.4	-0.1	-6.1	0.2	.	.
CN1C(=O)/C(=C2/Sc3ccccc3N2C)SC1=Nc1ccc(O)cc1	8.9	6.4*	-20.6	-0.2	-0.4	-8.4
Cc1ccc2cc3c(nc2n1)CCN(Cc1ccc(Cl)cc1S(C)(=O)=O)C3	-3.8	0.3	-0.3	-0.1	.	.
CCCCNCc1cc(Cl)c(OC)c(OC)c1	-3.1	-0.8	2.6	0.1	.	.
COc1cccc(CN2CCc3nnc(CCNC(=O)C4CCCO4)n3CC2)c1 (stereo unspecified)	-15.6	6.3*	-9.1	-0.1	0.0	5.3
N/C(=N\OC(=O)c1ccc(F)cc1)c1ccc(Cl)cc1	1.2	-0.4	-15.8	0.0	.	.
CSc1ccccc1C(=O)N(C)Cc1ccccc1	2.8	5.8*	-10.2	0.6	0.2	9.2
O=c1c2ccccc2c2ccccc2c(=O)n1-c1ccc(OC(F)(F)F)cc1	10.1	5.1*	5.7	-0.1	-0.5	-9.8
COc1ccc(/C=C(/C#N)c2cccc([N+](=O)[O-])c2)c(OC)c1	15.1	-0.6	7.7	-0.2	.	.
CCOc1ccc(C(=O)C(C)Sc2nc(C)cc(=O)[nH]2)cc1 (stereo unspecified)	-1.6	5.1*	-7.2	-0.1	1.2	9.2
CCCCCCOC(=O)Nc1nnc(CCC)s1	17.6	11.6*	-0.2	-0.1	-0.4	-4.6
COc1cc(Br)c(C2CC(=O)Nc3ccc4ccccc4c32)cc1OC (stereo unspecified)	15.3	-0.2	1.1	0.1	.	.
COc1ccc(N2C(=O)C3CCCN3C2c2ccccc2OC)cc1 (stereo unspecified)	-13.4	6.1*	-7.3	0.0	-0.1	-8.0
O=C(/C=C/c1ccco1)NNc1ncnc2ccccc12	1.8	0.6	-27.5	-0.1	.	.
CC1(C)CC(=O)C2=C(C1)N(c1ccccc1)C(=O)CC2c1ccccc1 (stereo unspecified)	13.2	6.8*	1.9	0.0	-0.2	-7.3
CCCCOc1ccccc1NC(=O)/C=C/c1ccc(-c2ccccc2)cc1	2.2	5.3*	-7.7	0.0	-0.8	7.3
CN(CCC#N)c1ncnc2c1oc1ccccc12	-6.5	10.5*	-8.7	-0.1	0.0	4.2
c1cc2c(cc1OCCNC1CCCC1)CCC2	-43.6	6.5*	0.8	-0.1	-0.1	-2.0
CN(C)C1NC(=O)c2cc(-c3ccccc3)sc2N1 (stereo unspecified)	-10.0	7.0*	-9.3	0.0	-1.2	-0.3

High-throughput results from PubChem BioAssay.
